Source: PubChem BioAssay
In the library only some 4.3% were active in any assay of this set; here they are far more common.
NadD block: NadD (S. aureus) enzyme inhibition; purified NadD enzyme, colorimetric absorbance read-out; inhibition, % at 20 µM; 360,000 compounds, 0.78% hits; AID 602399; in the data active = inhibition above about 26%
rCAG binder: binds r(CAG) RNA repeats; r(CAG) RNA repeat, TO-PRO-1 dye displacement fluorescence; inhibition, % at 3 µM; 370,000 compounds, 1.3% hits; AID 651821;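 active = inhibition above the plate cutoff, the mean of all test compounds on that plate plus 3 SD, cut at about 35% in these data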;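 also: 0% = DMSO alone and 100% = 100 µM mitoxantrone as full dye displacement; higher means more dye released from RNA so lower well fluorescence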
NR3A LBD binder: modulates the human NR3A ligand-binding domain | NR3A LBD differential scanning fluorimetry, Tm shift; 0% = protein alone, 100% = glycine-bound protein | Tm shift relative to glycine control, % at 25 µM | 340,000 compounds, 2.5% hits | AID 1259313;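 active = melting temperature shift of at least 10% of the positive control shift, at one fixed dose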
FAS TE block: inhibitors of human fatty acid synthase thioesterase domain. 360,000 compounds, 0.67% hits. inhibition, % at 15 µM. P49327. recombinant FAS-TE, OMFH fluorogenic substrate, fluorescence endpoint;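 active = compounds whose normalised, plate-corrected inhibition of enzyme fluorescence in the single-dose primary screen is 50% or more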;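 also: 0% = DMSO with enzyme and 100% = substrate without enzyme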
Numbers without * were called inactive; nt = no result given.

SMILES	NadD block	rCAG binder	NR3A LBD binder	FAS TE block
C/C(=N/Nc1ccc([N+](=O)[O-])cc1)c1c[nH]c2ccccc12	-1	34	29*	39
Cc1nn(-c2nc3ccccc3s2)c(N)c1Sc1ccc(F)cc1	-3	-1	15*	6
Nc1nc2c(ncn2[C@@H]2O[C@H](C(=O)NCC(F)(F)F)[C@@H](O)[C@H]2O)c(=O)[nH]1	nt	1	nt	nt
CN(C)S(=O)(=O)c1cccc(COC(=O)c2cc([N+](=O)[O-])ccc2N2CCOCC2)c1	-7	-2	0	34
C[C@H](CO)N1C[C@H](C)[C@@H](CN(C)C(=O)C2CC2)OCc2cn(nn2)CCCC1=O	nt	0	nt	nt
Cc1ccc(-c2csc(NC(=O)CSc3nc4ccccc4[nH]3)n2)cc1	13	14	20*	22
CC(C)NC(=S)N=Nc1c(O)[nH]c2ccc([N+](=O)[O-])cc12	0	12	18*	16
O=C(NCc1ccco1)C1CCCN(S(=O)(=O)c2ccccc2F)C1 (stereo unspecified)	nt	2	nt	nt
CCCCCSc1nc(N2CCOCC2)c2c(c1C#N)CC(C)(C)OC2	3	-4	23*	22
CC(=O)NC1=C(NC2CCS(=O)(=O)C2)C(=O)c2ccccc2C1=O (stereo unspecified)	3	3	13*	10
CCCCS(=O)(=O)Nc1ccc2ncn(C)c(=O)c2c1	-2	-1	11*	-4
O=C(CNC(=O)c1ccccc1O)N/N=C/c1cc(Br)ccc1OC(=O)/C=C/c1ccco1	nt	8	13*	nt
CC(=O)N1CCN(c2ccc(N3CCN(Cc4ccccc4)[C@@H](C)C3)c(C)c2)[C@H](C)C1	nt	0	nt	nt
O=C(Nc1ccc(Cl)cc1)Nc1cccnc1	-3	0	13*	-7
Cc1ccc(NC(=O)c2cccc(C(=O)Nc3ccc(C)cc3C(=O)O)c2)c(C(=O)O)c1	9	24	25*	-6
COC(=O)CSc1nnc(CSc2nc(C)cc(C)n2)n1Cc1ccco1	0	-1	14*	0
CCc1ccc(/C=C/c2c([N+](=O)[O-])c(=O)n(C)c(=O)n2C)cc1	-4	-2	0	9
Cc1occc(=O)c1OC(=O)Nc1ccc(Cl)c(Cl)c1	-1	15	38*	22
Cc1ccc(C(=O)C(NC(=O)c2ccco2)N2CCOCC2)cc1 (stereo unspecified)	2	2	11*	-7
O=c1c2ccccc2nc(COc2ccccc2)n1/N=C/c1c[nH]c2ccccc12	5	2	25*	-6
Oc1c(C=C2N=c3ccccc3=N2)sc(=S)n1C1CCCC1	-2	11	-2	-4
COc1cc(NC(=O)Nc2cccc([N+](=O)[O-])c2)cc(OC)c1	-8	6	29*	26
COc1ccc(NC(=O)Nc2ccc3c(c2)C(=O)N([C@H](C)CO)C[C@@H](C)[C@@H](CN(C)Cc2ccc4c(c2)OCO4)OCCCC[C@H](C)O3)cc1	nt	6	nt	nt
CC(C)CC1=C/C(=C/c2ccc(-c3ccccc3)o2)C(=O)O1	74*	44*	0	30
Cc1ccc(/C=N/NC(=O)c2cc(-c3ccc(C)o3)[nH]n2)cc1	-2	1	34*	0
SMILES	NadD block	rCAG binder	NR3A LBD binder	FAS TE block
O=C(NC1CCCCC1)C(c1ccc2ncccc2c1)N(Cc1cccs1)C(=O)c1cccs1 (stereo unspecified)	8	-4	14*	12
CC1(C)CC(=O)C2=C(C1)c1c(ccc3ccccc13)NC2c1ccc(C(=O)O)cc1 (stereo unspecified)	-4	7	-1	-2
COc1ccc(CNC(=O)C[C@H]2C[C@H](C(=O)N3CCOCC3)[C@@]3(CCC4CCCC4)c4[nH]c5cc(-c6ccco6)ccc5c4CCN3C2=O)cc1OC	-1	19	0	36
COc1cc(/C=N/NS(=O)(=O)c2ccccc2)c(OC)c(OC)c1	-4	3	-2	-8
CC(=O)Nc1ccc(OCc2cccc([N+](=O)[O-])c2)cc1	-5	2	-1	1
O=C(CSc1nnc(-c2ccco2)n1-c1ccc(Cl)cc1)Nc1ccccc1-c1ccccc1	nt	3	nt	nt
N#Cc1ccc(Nc2nc(-c3ccc(O)cc3O)cs2)cc1C(F)(F)F	5	nt	23*	61*
O=c1oc2cc(O)ccc2cc1-c1nc2c(s1)CCc1ccccc1-2	20	-46	565*	-135
COC(=O)[C@]12C=CCN1[C@@H](c1ccc(C(F)(F)F)cc1)c1c(c3ccccc3n1S(=O)(=O)c1ccc(C)cc1)C2	nt	26	nt	nt
CN1C[C@]2(C=C3CCCCC3n3c(=O)n(-c4ccccc4)c(=O)n32)N(C(=O)OCc2ccccc2)C1=NC(=O)c1ccccc1 (stereo partly specified)	nt	4	nt	nt
COc1cc(NC(=O)c2cccc([N+](=O)[O-])c2)ccc1NC(=O)c1ccco1	-3	-2	27*	16
CN(C1=C(NC(=O)c2ccccc2)C(=O)c2ccccc2C1=O)C1CCS(=O)(=O)C1 (stereo unspecified)	2	3	nt	8
COc1ccc(NC(=O)c2ccc(C)cc2)cc1	-9	-2	42*	-4
CC(=O)C1=C(C)NC(=S)NC1c1ccc(F)cc1 (stereo unspecified)	nt	4	nt	nt
COC(=O)/C(C#N)=C/c1c(N2CCN(Cc3ccc4c(c3)OCO4)CC2)nc2c(C)cccn2c1=O	-3	-2	-1	-6
O[C@H](COc1ccccc1)CN1CCC(C(O)(c2ccccc2)c2ccccc2)CC1	nt	0	nt	nt
CCOC(=O)C1CCN(C(=O)COC(=O)CN(C)S(=O)(=O)c2ccc(NC(C)=O)cc2)CC1	-8	-3	10*	-4
CC(C)NC(=O)Cn1c(-c2cncs2)nc2ccccc21	nt	1	nt	nt
OC(c1ccccc1)(c1ccccc1)C1CCN(CCCOc2ccc(-c3ccc(F)cc3F)cc2)CC1	nt	8	nt	nt
COC(=O)C1=C(C)N(Cc2ccccc2)C(=S)NC1c1cccc(Br)c1 (stereo unspecified)	nt	2	nt	nt
CCCN(CCC)S(=O)(=O)c1ccc(C(=O)OCCN2C(=O)c3cccc4c(N5CCOCC5)ccc(c34)C2=O)cc1	3	nt	17*	-109
O=C(NCc1ccc(Cl)cc1)C1CCC(=O)N(C2CCCCCC2)C1 (stereo unspecified)	-2	-7	10*	1
CCOc1cccc(SCc2noc(C(=O)NCC3CCCO3)c2C(=O)O)c1 (stereo unspecified)	-1	17	17*	-11
O=C(NCCc1ccccc1)OCc1cn(Cc2ccc(F)c(F)c2)nn1	nt	-2	nt	nt
C=CCNC(=S)Nc1ccc(Br)cc1F	-3	3	0	-4
OC(c1ccccc1)(c1ccccc1)C1CCN(CCCOc2ccc(-c3cccnc3)cc2)CC1	nt	4	nt	nt
NS(=O)(=O)c1ccc(NC(=O)Nc2cccc(Cl)c2)cc1	-8	5	33*	2
Nn1c(SCC(=O)Nc2ccccc2-c2ccccc2)nnc1-c1cc(-c2ccccc2)n[nH]1	nt	7	nt	nt
Cc1nnc(N=c2ssnc2Cl)o1	5	5	21*	-10
Cc1nc(Nc2ccc(Cl)cc2)c2oc3ccccc3c2n1	-1	2	nt	10
